Compound activity deposited in PubChem BioAssay by several laboratories.
DAX1 inh-1 – DAX1 (NR0B1) inhibitors on StAR promoter, primary screen, cell-based, luminescence, SF-1 (NR5A1), full-length DAX-1 | 370,000 compounds, 1.1% hits | AID 652010, 2013 | HEK293T StAR-luciferase reporter, SF-1/DAX-1 repression relief | inhibition, % at 6.8 µM;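 active = inhibition above the mean over all tested compounds plus 3 SD, cut at about 3.6% in these data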;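 note: higher inhibition means more luminescence from relief of DAX-1 repression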
ssDAF12 agonist – S. stercoralis DAF-12 nuclear receptor activators, primary screen, cell-based, luminescence, HEK293, GRIP1 co-expression, lit1-tk-luc; HEK293 ssDAF-12/GRIP1 lit1-tk-luc reporter; % of 3 µM dafachronic acid response; activation, % at 6.8 µM; 370,000 compounds, 1% hits;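 active = activation above the mean over all tested compounds plus 3 SD, cut at about 0.9% in these data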
Rev-erbA mod – modulators of Rev-erb alpha DNA binding, primary screen, biochemical, FITC-DNA, fluorescence polarization, uHTS. activity, % at 10 µM. AID 1259318, 2017. 370,000 compounds, 0.79% hits. Rev-erbα–FITC-DNA binding, 90 min;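 active = activity above about 14%, limit read from the data; passing the limit was not always enough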
DAX1 inh-2 – DAX1 (NR0B1) inhibitors, primary screen, cell-based, HEK293, Gal4-DAX1, luciferase luminescence. 340,000 compounds, 0.99% hits. HEK293 Gal4-DAX1 luciferase reporter. inhibition, % at 6.75 µM;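 active = inhibition above the mean over all tested compounds plus 3 SD, cut at about 4.2% in these data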;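 note: inhibition shows as a rise in luminescence from relieved DAX1 repression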
Target sequence (P51843 207-470 limits assumed): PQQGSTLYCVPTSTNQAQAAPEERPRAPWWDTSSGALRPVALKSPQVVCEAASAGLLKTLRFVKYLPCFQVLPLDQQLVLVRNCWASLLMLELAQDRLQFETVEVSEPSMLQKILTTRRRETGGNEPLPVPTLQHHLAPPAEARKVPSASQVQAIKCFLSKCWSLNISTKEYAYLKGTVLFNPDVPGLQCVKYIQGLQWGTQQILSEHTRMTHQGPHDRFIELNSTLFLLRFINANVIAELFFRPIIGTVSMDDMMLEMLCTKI
hcDAF12 agonist – H. contortus DAF-12 nuclear receptor activators, primary screen, cell-based, luminescence, HEK293, lit1-tk-luc reporter; HEK293 hcDAF-12 lit1-tk-luc reporter; 0% DMSO, 100% Δ7-dafachronic acid; 370,000 compounds, 1.4% hits; activation, % at 6.8 µM; AID 652067, 2013;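 active = activation above the mean of all tested compounds plus 3 SD, cut at about 5.5% in these data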
hgDAF12 agonist – H. glycines DAF-12 receptor agonists, primary screen, cell-based, luminescence, HEK293, GAL4 fusion, UAS-luciferase; 370,000 compounds, 1.8% hits; activation, % at 6.8 µM; HEK293 GAL4-hgDAF12 UAS-luciferase reporter, agonist luminescence; normalized to butyrate control; Nuclear hormone receptor DAF-12 (Heterodera glycines), GAL4 fusion; AID 687014, 2013;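 active = activation above a cutoff set at the mean of all screened compounds plus 3 SD, cut at about 10% in these data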
Numbers stand for hits; - = inactive; . = no result given. Shown are actives, neighbours in structure and some others; about 4.8% of the full set was active somewhere.

SMILES	DAX1 inh-1	ssDAF12 agonist	Rev-erbA mod	DAX1 inh-2	hcDAF12 agonist	hgDAF12 agonist
Cc1ccnc(NC(=S)NC(=O)/C=C/c2ccccc2)c1	-	-	-	-	-	-
CC(=O)c1cc(-c2ccc3nonc3c2)c(=O)n2c1CCC2	-	-	-	.	-	-
Cc1cc2nc(-c3ccc(SCc4ccc(C(=O)O)cc4)nc3)[nH]c2cc1C	-	-	-	-	-	12
O=[N+]([O-])c1ccc(N/N=C/c2cccs2)nc1	-	-	-	6.0	-	11
CCCC(=O)N1CCC(NS(=O)(=O)c2ccc3c(c2)CCN3C(C)=O)CC1	-	-	-	.	-	-
COc1ccc(-c2csc(NC(=O)c3ccoc3C)n2)cc1	-	-	-	-	-	11
O=C(NC1CC1)c1sc2cc(Cl)ccc2c1Cl	4.3	-	-	-	-	-
C#CCN1CC(N(C)CCOC(=O)c2ccc(OC)c(OC)c2)CS1(=O)=O (stereo unspecified)	-	-	-	.	-	-
NS(=O)(=O)c1ccc(NC(=O)c2ccc3c(c2)OCO3)cc1	-	-	-	-	-	-
Cc1cc(/C=N/Nc2ccc([N+](=O)[O-])cn2)c(C)n1-c1ccc(C(=O)O)cc1	-	-	-	6.6	-	-
CC(=O)Nc1ccc(Cl)cc1C(=O)O	-	0.9	-	-	-	-
COc1ccc(C2C(C(=O)NCC3CCCO3)CCC(=O)N2c2ccc3c(c2)OCO3)cc1 (stereo unspecified)	-	-	-	4.4	-	-
Clc1ccc(-c2nc(-c3ccncc3)no2)c(Cl)c1	-	-	-	4.9	-	-
Cc1cc(NS(=O)(=O)c2ccc(NC(=O)CSc3nc4ncc(Br)cc4[nH]3)cc2)nc(C)n1	-	-	-	-	-	-
COc1ccc(NC(=O)C=C(C)C)cc1Cl	4.2	-	-	-	-	-
Cc1cc(NC(=O)CSCC(=O)Nc2nc3ccc(F)cc3s2)no1	-	-	-	-	5.7	-
C[C@H]1[C@H](N(C)C)CC[C@@]23CCCN2C(=O)CCC[C@@H]13	.	-	-	.	-	-
O=C(CSc1nnc(-c2cccnc2)n1Cc1ccco1)Nc1ccc(F)cc1Cl	-	-	-	.	-	-
O=C1Nc2ccccc2N=C(c2ccc3c(c2)OCO3)C1N(C(=O)c1ccc2ccccc2c1)C1CC1 (stereo unspecified)	-	-	-	.	5.6	11
CC(C(=O)Nc1ccccn1)c1ccccc1 (stereo unspecified)	-	0.9	-	-	-	-
CC(C)C(=O)N1CCC(Oc2cccnc2)CC1	-	-	-	.	-	-
COc1cccc(C(=O)Nc2ccccc2F)c1	-	-	-	-	-	-
c1c2c(cc3sc(N4CCCCC4)nc13)OCO2	-	-	.	-	6.0	-
O=C(Nc1ccc(NC(=S)NC(=O)c2cccs2)cc1)c1ccccc1	-	-	-	-	-	-
Cc1ccc(-c2c(C(=O)NC3CCCC3)oc(=O)c3ccccc23)cc1	-	-	-	.	-	-
SMILES	DAX1 inh-1	ssDAF12 agonist	Rev-erbA mod	DAX1 inh-2	hcDAF12 agonist	hgDAF12 agonist
CC(C)(C)c1ccc(-c2cn(C[C@H](Cc3ccccc3)n3c(=O)c4ccccc4n3Cc3ccno3)nn2)cc1	-	-	-	.	-	-
Cc1ccc(CC(=O)Nc2cccc(C)n2)cc1	-	1.9	-	-	-	-
NNC(=O)c1ccc(Oc2cc(Cl)cc(Cl)c2)o1	-	-	-	4.3	-	-
CCOc1ccc2nc(NC(=O)CN3C(=O)C4CCCCC4C3=O)sc2c1 (stereo unspecified)	3.7	-	-	-	-	-
CCOC(=O)c1cnc(SCc2ccc(C(C)(C)C)cc2)nc1N	-	-	-	-	-	-
Cc1cc(-c2n[nH]c(=S)n2N=Cc2c3ccccc3cc3ccccc23)n[nH]1	-	-	-	.	-	-
O=S1(=O)c2ccc(Br)cc2OC[C@H](Cc2ccccc2)N1Cc1cn(Cc2ccc(C(F)(F)F)cc2)nn1	-	-	-	.	-	-
Cc1ccc(NC(=O)Nc2ccc3c(c2)nnn3C)cc1C	-	-	-	5.3	-	-
CC(C)(C)OC(=O)N1CCC2CCN(CCc3ccccc3)CC21 (stereo unspecified)	-	-	-	.	-	-
O=c1ccn(-c2ccccc2)[nH]1	-	-	-	4.4	-	-
COc1ccc(/C=C/S(=O)(=O)NCC(C)C)c(CNC(=O)OC(C)(C)C)c1	-	-	-	.	-	-
OCC1OC(n2cnc3c(NCCc4ccccc4)ncnc32)C(O)C1O (stereo unspecified)	-	-	-	-	-	13
CC(Oc1cc2oc(=O)c3c(c2cc1Cl)CCC3)C(=O)N1C[C@H]2C[C@@H](C1)c1cccc(=O)n1C2 (stereo partly specified)	-	-	-	-	-	-
Cc1cccc(C(=O)NCC(=O)NNC(=O)c2ccccc2O)c1	-	-	-	-	6.1	-
COc1ccc(C(=O)NNC(=O)CSc2ccccc2)cc1	-	-	-	4.5	-	-
Cc1n[nH]c(C)c1CCC(=O)N/N=C/c1c(C)[nH]c2ccccc12	-	-	-	6.2	-	-
O=C1CCC(NC(=O)Cc2ccccc2)C(=O)N1 (stereo unspecified)	-	-	-	.	-	-
Cc1cc2c(c(=O)o1)[C@@]1(C(=O)N(C)c3cccc(Br)c31)C1=C(CCCC1=O)O2	-	-	-	.	-	-
CC(/C=N/NC(=O)c1cccs1)=C\c1ccco1	-	-	-	-	-	12
Cc1ccc2c(c1)CCCN2CC(=O)N(C)c1c(N)n(Cc2ccccc2)c(=O)[nH]c1=O	-	1.3	-	-	-	-
S=C(Nc1ccc(Br)cc1)OCCN1CCCC12CCC(c1ccccc1)CC2 (stereo unspecified)	.	-	-	.	-	-
O=C(CCn1nnc(-c2cccs2)n1)N1CCCCC1	-	-	-	.	-	-
O=C(C1CCN(c2ncnc3c2sc2cccc(F)c23)CC1)N1CCN(Cc2ccccc2)CC1	-	-	-	.	-	-
COc1cc(-c2nnc(SCC(=O)N3C(C)CCCC3C)o2)cc(OC)c1OC (stereo unspecified)	-	-	-	.	-	-
